{"source": "the supplement of paper PMC10849652", "note": "Targets with a hit are over-represented here; the source holds about 8,800 in all. About 0.5% of all pairs of compound and target were hits. Unmarked numbers belong to inactive results."}
{"compound": "C1=CC=C2C(=C1)C3=NNC4=CC=CC(=C43)C2=O", "assay": "log2 fold change, soluble protein after heating vs DMSO (PISA); higher = thermal stabilisation; K562 lysate, 10 uM; active = over 0.2 and 3.5 SD of the protein, either way, in both replicates (recomputed)", "method_in_brief": "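Quantification was by TMTpro 16plex LC-MS/MS with equalised channel sums, applied to the supernatant after 21,000xg for 90 min. Samples were crude K562 extract at 1 mg/mL protein in PBS pH 7.4 with 1 mM MgCl2, treated with 10 μM compound for 30 min, heated for 3 min across 48°C-58°C, pooled and brought to 0.5% NP-40 at 4°C. Values are log-two fold changes in thermal stability relative to solvent controls, from duplicates.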"}
{"target": "CHEK2 (UniProt O96017)", "log2 fold change": 0.148}
{"target": "COL12A1 (UniProt Q99715)", "sequence (Q99715 whole entry, looked up)": "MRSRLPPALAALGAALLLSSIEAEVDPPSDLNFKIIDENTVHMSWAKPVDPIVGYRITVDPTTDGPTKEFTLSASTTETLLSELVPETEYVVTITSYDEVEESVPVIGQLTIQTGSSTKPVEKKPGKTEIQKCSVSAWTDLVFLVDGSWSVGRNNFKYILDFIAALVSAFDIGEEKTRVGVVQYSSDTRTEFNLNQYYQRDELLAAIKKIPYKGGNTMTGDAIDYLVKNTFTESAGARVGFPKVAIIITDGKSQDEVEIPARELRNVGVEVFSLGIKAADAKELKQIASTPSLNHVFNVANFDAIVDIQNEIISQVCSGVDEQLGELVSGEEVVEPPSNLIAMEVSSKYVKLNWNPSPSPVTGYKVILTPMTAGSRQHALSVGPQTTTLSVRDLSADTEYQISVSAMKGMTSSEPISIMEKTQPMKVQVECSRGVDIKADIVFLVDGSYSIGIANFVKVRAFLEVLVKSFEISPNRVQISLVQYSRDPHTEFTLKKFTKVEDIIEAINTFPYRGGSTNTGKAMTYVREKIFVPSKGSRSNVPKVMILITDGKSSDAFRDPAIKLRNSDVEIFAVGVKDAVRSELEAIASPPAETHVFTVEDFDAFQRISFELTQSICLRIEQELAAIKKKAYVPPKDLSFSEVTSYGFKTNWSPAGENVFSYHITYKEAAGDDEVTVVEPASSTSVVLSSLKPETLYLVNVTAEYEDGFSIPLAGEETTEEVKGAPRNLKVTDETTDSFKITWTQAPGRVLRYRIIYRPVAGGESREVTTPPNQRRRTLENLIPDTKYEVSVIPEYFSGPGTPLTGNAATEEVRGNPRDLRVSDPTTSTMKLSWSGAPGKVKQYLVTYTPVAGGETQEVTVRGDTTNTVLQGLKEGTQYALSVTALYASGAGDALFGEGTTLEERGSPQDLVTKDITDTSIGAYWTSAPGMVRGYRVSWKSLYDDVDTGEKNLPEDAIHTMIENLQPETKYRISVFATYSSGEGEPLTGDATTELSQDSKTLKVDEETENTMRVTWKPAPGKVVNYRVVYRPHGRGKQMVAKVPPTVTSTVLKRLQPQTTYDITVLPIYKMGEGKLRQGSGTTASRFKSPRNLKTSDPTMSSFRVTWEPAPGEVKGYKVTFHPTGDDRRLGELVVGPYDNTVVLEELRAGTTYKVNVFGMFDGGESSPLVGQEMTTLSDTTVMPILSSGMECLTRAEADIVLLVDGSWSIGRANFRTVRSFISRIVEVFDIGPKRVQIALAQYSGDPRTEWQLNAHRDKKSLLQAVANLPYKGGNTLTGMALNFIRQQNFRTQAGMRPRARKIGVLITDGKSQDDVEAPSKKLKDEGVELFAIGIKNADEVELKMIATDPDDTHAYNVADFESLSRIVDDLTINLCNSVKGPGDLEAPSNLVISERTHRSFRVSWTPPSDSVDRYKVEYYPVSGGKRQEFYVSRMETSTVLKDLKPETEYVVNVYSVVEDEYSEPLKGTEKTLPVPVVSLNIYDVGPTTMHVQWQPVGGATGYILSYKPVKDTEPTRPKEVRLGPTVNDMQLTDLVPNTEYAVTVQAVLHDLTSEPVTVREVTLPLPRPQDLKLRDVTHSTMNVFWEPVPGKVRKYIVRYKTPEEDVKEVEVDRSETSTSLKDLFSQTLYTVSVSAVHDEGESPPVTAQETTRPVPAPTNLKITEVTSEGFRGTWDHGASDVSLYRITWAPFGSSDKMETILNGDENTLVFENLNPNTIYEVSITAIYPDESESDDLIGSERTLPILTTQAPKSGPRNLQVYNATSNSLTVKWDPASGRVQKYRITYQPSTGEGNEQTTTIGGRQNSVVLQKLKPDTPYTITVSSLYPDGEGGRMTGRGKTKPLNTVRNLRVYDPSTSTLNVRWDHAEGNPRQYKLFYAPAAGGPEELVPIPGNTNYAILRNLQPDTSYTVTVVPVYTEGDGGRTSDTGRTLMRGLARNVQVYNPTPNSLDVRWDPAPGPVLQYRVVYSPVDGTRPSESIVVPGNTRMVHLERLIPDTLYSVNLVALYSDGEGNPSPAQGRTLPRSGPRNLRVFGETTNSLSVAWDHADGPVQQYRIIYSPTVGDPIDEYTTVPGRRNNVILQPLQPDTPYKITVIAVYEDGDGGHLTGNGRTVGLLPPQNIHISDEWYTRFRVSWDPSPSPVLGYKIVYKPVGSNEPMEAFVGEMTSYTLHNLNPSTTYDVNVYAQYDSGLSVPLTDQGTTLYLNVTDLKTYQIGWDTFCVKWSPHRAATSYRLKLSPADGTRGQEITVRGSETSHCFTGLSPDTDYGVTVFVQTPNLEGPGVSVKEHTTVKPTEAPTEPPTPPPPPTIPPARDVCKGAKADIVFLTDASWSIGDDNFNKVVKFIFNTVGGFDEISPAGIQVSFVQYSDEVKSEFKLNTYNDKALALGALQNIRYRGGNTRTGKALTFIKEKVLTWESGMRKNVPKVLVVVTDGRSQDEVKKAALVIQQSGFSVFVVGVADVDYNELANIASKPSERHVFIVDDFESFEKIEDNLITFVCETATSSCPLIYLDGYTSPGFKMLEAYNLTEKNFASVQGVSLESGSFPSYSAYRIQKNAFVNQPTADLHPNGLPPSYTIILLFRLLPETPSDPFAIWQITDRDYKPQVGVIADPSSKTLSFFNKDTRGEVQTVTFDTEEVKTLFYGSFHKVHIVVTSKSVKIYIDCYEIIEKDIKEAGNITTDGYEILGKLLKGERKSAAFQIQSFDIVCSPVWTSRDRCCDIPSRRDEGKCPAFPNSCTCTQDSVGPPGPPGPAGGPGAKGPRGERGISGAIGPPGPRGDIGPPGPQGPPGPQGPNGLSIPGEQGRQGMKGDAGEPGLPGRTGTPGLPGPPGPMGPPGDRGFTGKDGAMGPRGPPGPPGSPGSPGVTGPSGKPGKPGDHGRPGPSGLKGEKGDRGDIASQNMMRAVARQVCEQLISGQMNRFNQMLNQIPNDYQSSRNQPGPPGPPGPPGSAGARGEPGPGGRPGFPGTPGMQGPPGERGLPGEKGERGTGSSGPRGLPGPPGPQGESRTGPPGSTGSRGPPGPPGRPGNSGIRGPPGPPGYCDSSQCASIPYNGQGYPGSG", "log2 fold change": -0.053}
{"target": "CSNK1D (UniProt P48730)", "log2 fold change": "0.415 (active)"}
{"target": "DALRD3 (UniProt Q5D0E6)", "log2 fold change": 0.021}
{"target": "CLASP2 (UniProt O75122)", "log2 fold change": -0.059}
{"target": "CORO7 (UniProt P57737)", "sequence (P57737 whole entry, looked up)": "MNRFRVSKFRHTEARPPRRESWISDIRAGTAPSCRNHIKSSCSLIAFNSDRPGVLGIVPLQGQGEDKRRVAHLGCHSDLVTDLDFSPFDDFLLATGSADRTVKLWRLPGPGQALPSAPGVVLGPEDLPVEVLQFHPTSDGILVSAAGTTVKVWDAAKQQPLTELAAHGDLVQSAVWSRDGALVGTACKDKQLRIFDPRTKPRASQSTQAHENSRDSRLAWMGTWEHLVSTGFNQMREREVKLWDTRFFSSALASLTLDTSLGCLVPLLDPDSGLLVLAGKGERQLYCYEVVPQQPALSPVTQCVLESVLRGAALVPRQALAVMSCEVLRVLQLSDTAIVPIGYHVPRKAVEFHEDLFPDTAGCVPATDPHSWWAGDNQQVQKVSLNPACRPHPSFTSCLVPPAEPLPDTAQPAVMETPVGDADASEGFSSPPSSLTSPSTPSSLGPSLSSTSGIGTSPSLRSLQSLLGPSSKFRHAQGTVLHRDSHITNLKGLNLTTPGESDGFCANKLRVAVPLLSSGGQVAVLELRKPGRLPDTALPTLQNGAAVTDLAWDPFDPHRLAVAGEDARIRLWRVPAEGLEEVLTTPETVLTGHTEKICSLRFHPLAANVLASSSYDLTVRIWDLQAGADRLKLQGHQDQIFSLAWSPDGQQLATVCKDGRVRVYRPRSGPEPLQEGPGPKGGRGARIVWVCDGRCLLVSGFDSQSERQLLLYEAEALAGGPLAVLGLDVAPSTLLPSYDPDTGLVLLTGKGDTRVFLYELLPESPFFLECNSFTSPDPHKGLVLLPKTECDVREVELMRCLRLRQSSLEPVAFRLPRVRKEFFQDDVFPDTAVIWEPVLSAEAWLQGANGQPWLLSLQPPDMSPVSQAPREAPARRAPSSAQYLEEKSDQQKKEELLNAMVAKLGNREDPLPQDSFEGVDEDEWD", "log2 fold change": -0.047}
{"target": "CPLX1 (UniProt O14810)", "log2 fold change": 0.114}
{"target": "DAPK1 isoform 3 (UniProt P53355)", "log2 fold change": 0.181}
{"target": "DHX32 (UniProt Q7L7V1)", "log2 fold change": 0.038}
{"target": "CNK3/IPCEF1 isoform 2 (UniProt G9CGD6)", "sequence (G9CGD6 whole entry, looked up)": "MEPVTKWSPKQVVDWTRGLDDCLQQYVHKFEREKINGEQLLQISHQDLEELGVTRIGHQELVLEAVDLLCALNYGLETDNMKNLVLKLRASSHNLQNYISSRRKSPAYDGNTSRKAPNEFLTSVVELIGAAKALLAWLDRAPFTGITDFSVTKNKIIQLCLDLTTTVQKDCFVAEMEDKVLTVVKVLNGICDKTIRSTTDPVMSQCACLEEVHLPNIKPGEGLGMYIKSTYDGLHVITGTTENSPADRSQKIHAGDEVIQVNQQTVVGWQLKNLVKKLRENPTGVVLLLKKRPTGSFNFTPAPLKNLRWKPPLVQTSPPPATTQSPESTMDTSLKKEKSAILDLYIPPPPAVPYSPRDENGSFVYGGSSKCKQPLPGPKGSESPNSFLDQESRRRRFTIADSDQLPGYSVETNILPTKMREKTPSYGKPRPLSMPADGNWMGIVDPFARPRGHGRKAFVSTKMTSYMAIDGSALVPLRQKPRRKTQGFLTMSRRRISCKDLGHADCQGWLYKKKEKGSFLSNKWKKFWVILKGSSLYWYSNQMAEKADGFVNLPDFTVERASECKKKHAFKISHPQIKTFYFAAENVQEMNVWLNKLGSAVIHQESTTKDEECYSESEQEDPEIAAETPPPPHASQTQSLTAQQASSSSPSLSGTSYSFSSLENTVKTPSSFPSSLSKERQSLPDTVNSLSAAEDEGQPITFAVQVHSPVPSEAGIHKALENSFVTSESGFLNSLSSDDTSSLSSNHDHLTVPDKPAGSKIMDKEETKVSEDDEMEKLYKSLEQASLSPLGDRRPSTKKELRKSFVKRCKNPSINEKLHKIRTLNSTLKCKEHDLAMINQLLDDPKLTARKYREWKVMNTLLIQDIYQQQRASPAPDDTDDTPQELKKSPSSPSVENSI", "log2 fold change": 0.053}
{"target": "CLASP1 isoform 4 (UniProt Q7Z460)", "log2 fold change": -0.029}
{"target": "CINP isoform 3 (UniProt Q9BW66)", "log2 fold change": -0.102}
{"target": "CLIP1, A0A3B3ITA2", "log2 fold change": -0.103}
{"target": "CXCL14 (UniProt O95715)", "sequence (O95715 whole entry, looked up)": "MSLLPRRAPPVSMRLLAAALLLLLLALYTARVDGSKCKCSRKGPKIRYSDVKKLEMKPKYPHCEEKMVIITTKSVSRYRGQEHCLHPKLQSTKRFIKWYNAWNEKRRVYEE", "log2 fold change": -0.268}
{"target": "DESI2 (UniProt Q9BSY9)", "log2 fold change": 0.119}
